Source: PubChem BioAssay AID1259415 (National Center for Advancing Translational Sciences (NCATS), 2018)
In all, about 410,000 compounds went through this assay and about 18,000 (4.4%) were called active. Inconclusive results (about 7%) are left out. Rule as the data show it: active = activity change below about -60%; inconclusive = no clear call, values can overlap the other calls; inactive = above about -39%. For the sample, actives were picked, then their nearest neighbours and some compounds at random.

assay: qHTS Assay for inhibitors of the human cytomegalovirus (HCMV); conditions: HFF cells, HCMV-luciferase reporter, 72 h; at 57.5 µM; hits give low values
Summary of the method: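 Compounds were evaluated in HFFs infected with an HCMV luciferase reporter virus (MOI 1 PFU/cell). Luciferase in lysates collected 72 h post infection served as the replication measure.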
% is scaled to controls: 0 for no effect and ±100 for the full control effect.

Q: For `Cc1cc(NC(=O)COC(=O)COc2ccc(Cl)cc2C)c([N+](=O)[O-])cc1C`, which activity change, negative = inhibition is on record?
A: The activity change, negative = inhibition was 26.5% (inactive).

Q: With `COc1cccc(NC(=O)c2csnn2)c1` as the molecule, how does the activity change, negative = inhibition read?
A: Its activity change, negative = inhibition is 24.9% (inactive).

Q: Which activity change, negative = inhibition does the source give for `COC(=O)c1scc(-c2ccc(C)cc2)c1S(=O)(=O)Nc1cc(Cl)c(OC)cc1OC` here?
A: The activity change, negative = inhibition was -32.1% (inactive).

Q: With `Cn1c(=O)oc2cc(S(=O)(=O)CCC(=O)NCCc3ccc(Cl)cc3)ccc21` as the molecule, how does the activity change, negative = inhibition read?
A: Its activity change, negative = inhibition is 11.3% (inactive).

Q: With `O=C(Nc1ccc2nc(SCC(=O)N3CCCc4ccccc43)sc2c1)c1ccc(F)cc1` as the molecule, how does the activity change, negative = inhibition read?
A: The activity change, negative = inhibition was -5.14% (inactive).

Q: Which activity change, negative = inhibition does the source give for `CCn1c(SCC(=O)NC2CC2)nnc1-c1ccncc1` here?
A: Its activity change, negative = inhibition is 56.4% (inactive).

Q: With `CCCC(=O)N1CCN(c2nc3c(OC)ccc(C)c3s2)CC1` as the molecule, how does the activity change, negative = inhibition read?
A: Its activity change, negative = inhibition is 0.538% (inactive).

Q: Which activity change, negative = inhibition does the source give for `O=C(CCCn1c(=O)c2cccn2c2cccnc21)NCc1ccc(F)cc1` here?
A: Its activity change, negative = inhibition is -18% (inactive).

Q: Which activity change, negative = inhibition does the source give for `CCCCNC(=O)c1cc(-c2ccc(Cl)c(Cl)c2)on1` here?
A: The activity change, negative = inhibition was 27.6% (inactive).

Q: Which activity change, negative = inhibition does the source give for `O=C(NCCc1ccccc1)/C(=C\c1ccc([N+](=O)[O-])cc1)NC(=O)c1ccccc1` here?
A: The activity change, negative = inhibition was -102% (active).

Q: Which activity change, negative = inhibition does the source give for `CC(=O)Nc1ccc(NC(=O)CSc2nnc(C3CC3)n2-c2ccccc2)cc1` here?
A: The activity change, negative = inhibition was 0% (inactive).

Q: Which activity change, negative = inhibition does the source give for `CCOc1ccc(N2CC(C)Cn3c2nc2c3c(=O)n(Cc3c(F)cccc3Cl)c(=O)n2C)cc1` (stereo unspecified) here?
A: Its activity change, negative = inhibition is -9.51% (inactive).

Q: With `COc1cc(NC(=O)Cn2nc(-c3ccc(C)c(C)c3)ccc2=O)cc(OC)c1` as the molecule, how does the activity change, negative = inhibition read?
A: The activity change, negative = inhibition was 10.3% (inactive).

Q: Which activity change, negative = inhibition does the source give for `O=C(CCCCn1c(=O)c2ccccc2n(CC(=O)Nc2cccc(C(F)(F)F)c2)c1=O)NCc1ccc2c(c1)OCO2` here?
A: Its activity change, negative = inhibition is -22.6% (inactive).

Q: With `[O-][N+]12CCCCC1CCCC2CO` (stereo unspecified) as the molecule, how does the activity change, negative = inhibition read?
A: Its activity change, negative = inhibition is -29% (inactive).

Q: With `CCc1nc(C)cn1S(=O)(=O)c1cc([N+](=O)[O-])ccc1Cl` as the molecule, how does the activity change, negative = inhibition read?
A: Its activity change, negative = inhibition is -98.5% (active).

Q: With `OC[C@@H]1CN(Cc2ccc(-c3ccccc3)cc2)C[C@H](n2cnc3c(NC4CCCC4)ncnc32)O1` as the molecule, how does the activity change, negative = inhibition read?
A: The activity change, negative = inhibition was -84.2% (active).

Q: Which activity change, negative = inhibition does the source give for `Fc1ccc(-c2nc(Nc3cccc(Cl)c3)nc3c2COc2ccccc2-3)cc1` here?
A: Its activity change, negative = inhibition is -30.5% (inactive).

Q: Which activity change, negative = inhibition does the source give for `CC(=O)OC[C@@H]1CN(Cc2ccccc2)C[C@H](n2cnc3c(NCc4ccco4)ncnc32)O1` here?
A: The activity change, negative = inhibition was -0.673% (inactive).

Q: For `CCCS(=O)(=O)NC(=O)C1(C)CCCN(C(=O)c2cc(C)on2)C1` (stereo unspecified), which activity change, negative = inhibition is on record?
A: Its activity change, negative = inhibition is 32.5% (inactive).

Q: Which activity change, negative = inhibition does the source give for `O=C1CC(c2ccccc2)=NN1c1ccc([N+](=O)[O-])cc1` here?
A: Its activity change, negative = inhibition is -78% (active).

Q: Which activity change, negative = inhibition does the source give for `COc1ccccc1N1CCN(C(=O)c2ccc(Cl)c(S(=O)(=O)N3CCCC3)c2)CC1` here?
A: The activity change, negative = inhibition was -64.9% (active).

Q: For `Cc1nc(N2CCCCC2)sc1C=O`, which activity change, negative = inhibition is on record?
A: Its activity change, negative = inhibition is -68.8% (active).

Q: For `CC(C)(C)C(=O)COC(=O)c1cc(S(=O)(=O)N2CCCCC2)ccc1N1CCOCC1`, which activity change, negative = inhibition is on record?
A: Its activity change, negative = inhibition is -11.9% (inactive).

Q: With `CCOc1ccc(CNC(=O)CCc2c(C)nn(-c3ccc(N4CCCCC4)nn3)c2C)cc1` as the molecule, how does the activity change, negative = inhibition read?
A: The activity change, negative = inhibition was 17.5% (inactive).

Q: For `COc1ccccc1OCCNc1cc(N2CCOCC2)ccc1[N+](=O)[O-]`, which activity change, negative = inhibition is on record?
A: Its activity change, negative = inhibition is 63.8% (inactive).

Q: Which activity change, negative = inhibition does the source give for `COc1ccc(S(=O)(=O)NCC(c2ccc(N(C)C)cc2)N2CCc3ccccc32)cc1OC` (stereo unspecified) here?
A: The activity change, negative = inhibition was 34.1% (inactive).

Q: With `Cc1ccc(NC(=O)CSc2nc3c([nH]c4ccccc43)c(=O)n2-c2ccccc2)cc1Cl` as the molecule, how does the activity change, negative = inhibition read?
A: The activity change, negative = inhibition was -24% (inactive).

Q: With `O=C(NNS(=O)(=O)c1ccccc1)c1cnn(-c2ccc(Cl)cc2)c1C(F)(F)F` as the molecule, how does the activity change, negative = inhibition read?
A: Its activity change, negative = inhibition is 2.04% (inactive).

Q: With `COc1cccc(CNC(=O)C(NS(=O)(=O)c2ccc3nc(C)sc3c2)C(C)C)c1` (stereo unspecified) as the molecule, how does the activity change, negative = inhibition read?
A: The activity change, negative = inhibition was -9.19% (inactive).

Q: Which activity change, negative = inhibition does the source give for `CCOc1ccc(S(=O)(=O)NCCC(=O)NNC(=O)c2ccc(F)cc2)cc1` here?
A: The activity change, negative = inhibition was 70.6% (inactive).
